About 3,300 (8.5%) of roughly 39,000 compounds were called active. The list comes from a sample in which actives are over-represented; it also holds similar structures and randomly drawn compounds.

The test system of this test is HepG2. In words: cytotoxicity call (relative viability < 0.9). Conditions: 10 µM.
Consider `O=C(NCCCN1CCOCC1)c1cccnc1`, for which the cytotoxicity call is “inactive”. In the case of `CC(=O)N1[C@H](CO)[C@@H](c2ccccc2)[C@@H]1CNC(=O)CN1CCOCC1` it was “inactive”.

Turning to `C[C@@H]1CCCCO[C@@H](CN(C)C(=O)c2ccncc2)[C@H](C)CN([C@@H](C)CO)C(=O)c2cc(NS(=O)(=O)c3ccc(Cl)cc3)ccc2O1`, the cytotoxicity call was “inactive”. On to `C[C@@H]1CN([C@@H](C)CO)C(=O)c2ccccc2-c2ccccc2CO[C@@H]1CN(C)C(=O)c1cc(Cl)cc(Cl)c1`, for which the cytotoxicity call is “inactive”. With `CO[C@@H]1CN(C)C(=O)c2cc(NC(=O)Nc3ccccc3F)ccc2OC[C@H](C)N(CCC(F)(F)F)C[C@@H]1C` the entry was “inactive”; with `NCCC(=O)N[C@@H](Cc1cnc[nH]1)C(=O)O.[Zn+3]`, “inactive”; with `CNC[C@H]1Oc2ccc(NC(=O)Cn3cnnn3)cc2CC(=O)N([C@@H](C)CO)C[C@@H]1C`, “inactive”. As for `COc1ccc(CN(C)C[C@@H]2OCCCC[C@H](C)Oc3ccc(NC(=O)Nc4ccc5c(c4)OCO5)cc3C(=O)N([C@@H](C)CO)C[C@@H]2C)cc1`, the cytotoxicity call is “inactive”.

For the compound `CC(C)C(=O)Nc1ccc([N+](=O)[O-])c(C(F)(F)F)c1`, the cytotoxicity call is “active”.

For the compound `C[C@@H]1CN([C@@H](C)CO)C(=O)Cc2cc(NC(=O)C3CC3)ccc2O[C@H]1CN(C)C(=O)Nc1ccccc1`, the cytotoxicity call is “inactive”. With `COc1cc2c(cc1OC)CN(CCc1ccc(NC(=O)c3cc(OC)c(OC)cc3NC(=O)c3cnc4ccccc4c3)cc1)CC2` the entry was “active”; with `COc1ccc(CN(C)C[C@H]2Oc3ccc(NC(=O)Nc4cccc5ccccc45)cc3C(=O)N([C@H](C)CO)C[C@@H]2C)cc1`, “inactive”. Take `C[C@@H]1CCCCO[C@H](CN(C)Cc2ccccc2)[C@H](C)CN([C@@H](C)CO)C(=O)c2cc(NC(=O)Nc3ccc(C(F)(F)F)cc3)ccc2O1`: the cytotoxicity call is “active”. In the case of `Clc1ccc(CSC(Cn2ccnc2)c2ccc(Cl)cc2Cl)cc1.O=[N+]([O-])O` (stereo not given) it was “active”. For `CCc1nc2c(OCC(=O)c3ccc(Cl)cc3Cl)cccn2c1N(C=O)Cc1ccc(OC)cc1`, the cytotoxicity call was “inactive”. Regarding `COc1ccc(S(=O)(=O)N(C)C[C@@H]2Oc3ncc(-c4cccc(OC)c4)cc3C(=O)N([C@H](C)CO)C[C@@H]2C)cc1`, the cytotoxicity call is “inactive”. With `O=C(C[C@H]1C[C@H]2c3cc(NC(=O)NC4CCCC4)ccc3O[C@H]2[C@H](CO)O1)NCc1ccc2c(c1)OCO2` the entry was “inactive”; with `COc1ccc(C#Cc2ccc3c(c2)[C@H]2[C@H](CCN2C(=O)Nc2ccc(C(F)(F)F)cc2)[C@@H](CO)N3C)cc1`, “inactive”; with `C[C@H](CO)N1C[C@H](C)[C@H](CN(C)Cc2ccncc2)Oc2c(NS(=O)(=O)c3cccs3)cccc2C1=O`, “inactive”.

As for `COc1ccc(S(=O)(=O)N[C@H]2C=C[C@H](CC(=O)NCCc3ccncc3)O[C@@H]2CO)cc1`, the cytotoxicity call is “inactive”. In the case of `C[C@H](CO)N1C[C@H](C)[C@H](CN(C)Cc2ccc(C(F)(F)F)cc2)Oc2c(NC(=O)Nc3ccc(C(F)(F)F)cc3)cccc2C1=O` it was “inactive”; in that of `COc1ccc(CN(C)C[C@@H]2OCCCC[C@@H](C)Oc3ccc(NC(=O)Nc4ccc5c(c4)OCO5)cc3C(=O)N([C@H](C)CO)C[C@@H]2C)cc1`, “inactive”; in that of `C=C(C)[C@H]1CC=C(C)CC1`, “inactive”. With `NCC[C@H]1CC[C@H](NC(=O)Cc2ccncc2)[C@@H](CO)O1` the entry was “inactive”; with `C[C@H]1CN([C@@H](C)CO)C(=O)c2cc(C#CC3(O)CCCC3)cnc2O[C@H]1CN(C)C(=O)Cc1ccncc1`, “inactive”; with `C[C@@H]1CN([C@H](C)CO)C(=O)Cc2cc(NC(=O)Nc3cccc4ccccc34)ccc2O[C@@H]1CN(C)Cc1ccc(Cl)c(Cl)c1`, “active”.

In the case of `CCOC(=O)c1c(CN2CCN(c3ccccc3)CC2)n(-c2ccccc2)c2cc(Br)c(O)cc12`, the cytotoxicity call is “inactive”. With `C[C@@H]1CCCCO[C@H](CN(C)S(=O)(=O)c2ccc(Cl)cc2)[C@H](C)CN([C@@H](C)CO)C(=O)c2cc(NC(=O)C3CCCCC3)ccc2O1` the entry was “inactive”; with `C[C@H]1CCCCO[C@H](CN(C)S(=O)(=O)c2ccc(F)cc2)[C@@H](C)CN([C@@H](C)CO)C(=O)c2cc(NC(=O)Nc3ccc(C(F)(F)F)cc3)ccc2O1`, “inactive”; with `C[C@@H]1CN([C@H](C)CO)S(=O)(=O)c2ccc(C#Cc3ccncc3)cc2O[C@H]1CN(C)C(=O)Nc1ccc2c(c1)OCO2`, “inactive”. In the case of `CN(C(=O)c1ccc(Cl)c(N2C(=O)CCS2(=O)=O)c1)[C@H]1CCS(=O)(=O)C1` it was “inactive”. Regarding `C[C@@H]1CCCCO[C@@H](CN(C)S(=O)(=O)c2cccs2)[C@H](C)CN([C@@H](C)CO)C(=O)c2cc(NC(=O)C3CCCCC3)ccc2O1`, the cytotoxicity call was “inactive”. Regarding `C[C@H](CO)N1C[C@H](C)[C@H](CN(C)Cc2ccc(C(F)(F)F)cc2)Oc2ccc(NC(=O)Cc3cn(C)c4ccccc34)cc2CC1=O`, the cytotoxicity call was “inactive”. Consider `COc1ccc(CN(C)C[C@H]2OCCCC[C@H](C)Oc3ccc(NS(=O)(=O)c4ccc(F)cc4)cc3C(=O)N([C@H](C)CO)C[C@H]2C)cc1`, for which the cytotoxicity call is “inactive”. In the case of `C[C@H](CO)N1C[C@H](C)[C@H](CN(C)Cc2ccc(C(F)(F)F)cc2)OCCCC[C@H](C)Oc2ccc(NS(=O)(=O)c3cccs3)cc2C1=O` it was “active”.

In the case of `Cc1noc(C)c1NC(=O)Nc1ccc2c(c1)C(=O)N([C@H](C)CO)C[C@H](C)[C@@H](CN(C)S(=O)(=O)c1ccccc1)O2`, the cytotoxicity call is “inactive”. In the case of `C[C@H]1CN([C@@H](C)CO)C(=O)Cc2cc(NC(=O)CCN3CCOCC3)ccc2O[C@H]1CN(C)Cc1ccc(C(=O)O)cc1` it was “inactive”. In the case of `Cc1ccc(S(=O)(=O)Nc2ccc3c(c2)CC(=O)N([C@H](C)CO)C[C@H](C)[C@@H](CN(C)Cc2ccc(Cl)c(Cl)c2)O3)cc1` it was “inactive”; in that of `COc1c2ccoc2nc2c(OC)c(OCC(O)C(C)(C)O)ccc12` (stereo not given), “active”. With `CC(=O)n1nc(-c2cccnc2)nc1N` the entry was “inactive”. `COc1ccccc1NC(=O)N(C)C[C@@H]1OCc2ccccc2-c2c(n(C)c3ccccc23)C(=O)N([C@H](C)CO)C[C@H]1C`: the cytotoxicity call is “inactive”.
